Sampled rows, rich in hits. Any-hit rate of the full collection: about 3.8%.
NLRP3 yeast inh – NALP3 inflammasome inhibitors in reconstituted yeast, primary screen, luminescence, uHTS | actives 0.39% (n = 330,000) | Yeast reconstituted NLRP3/ASC/caspase-1, beta-gal luminescence, 24 h | inhibition, % at 10 µM | AID 2825, 2010;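 active = inhibition of 50% or more; inactive = inhibition below 50%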
Yeast superoxide – reduction of superoxide in aged yeast, primary screen, HTS. actives 0.18% (n = 330,000). S. cerevisiae aged cells, superoxide DHE fluorescence; active compounds read low. AID 2690, 2010. superoxide response (% of plate mean), % at 10 µM;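 active = superoxide response under a set limit, about three screen SD below normal, cut at about 65% in these data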;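 note: yeast aged for seven days with compound at 30 °C before DHE staining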
tim23-1 inh – growth inhibitors of tim23-1 mutant yeast, primary screen, luminescence, uHTS; S. cerevisiae tim23-1 growth, BacTiter-Glo luminescence, 24 h; inhibition, % at 20 µM; actives 1.3% (n = 330,000); AID 463212, 2010;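 active = growth inhibition of the mutant yeast at or above 50%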;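 note: temperature-sensitive mutant grown at 25 °C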
TIM10 inh – growth inhibitors of isogenic TIM10 control yeast, primary screen, counter-screen for tim10-1 yeast inhibitor project, luminescence, uHTS | actives 1.4% (n = 330,000) | S. cerevisiae TIM10 strain growth, BacTiter-Glo luminescence, 24 h | AID 463195, 2010 | inhibition, % at 10 µM;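 active = inhibition of 40% or more at the single tested concentration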;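 note: wild-type TIM10 isogenic control strain grown at permissive 25 °C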
tim10-1 inh – growth inhibitors of tim10-1 mutant yeast, primary screen, luminescence, uHTS; S. cerevisiae tim10-1 ts strain growth, BacTiter-Glo, 24 h; inhibition, % at 20 µM; actives 2.2% (n = 330,000); AID 463190, 2010;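 active = inhibition of at least 40%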;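 note: mutant grown at 25 °C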
tim23-1 confirm – tim23-1 mutant yeast growth inhibitors, confirmation, luminescence, single concentration; shares compounds with tim23-1 inh; S. cerevisiae tim23-1 growth, BacTiter-Glo luminescence, 24 h; inhibition, % at 20 µM; actives 83% (n = 4,400); AID 463218, 2010;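 active = inhibition above about 39% in either of two replicate wells at 20 µM, limit read from the data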;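 note: temperature-sensitive tim23-1 mutant grown at 25 °C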
Large screens that a line does not name were inactive (follow-up assays come after a bar, where shown).

COc1ccc(N(C(=O)c2ccco2)S(=O)(=O)c2cccc([N+](=O)[O-])c2)cc1	none
O=C(O)c1cccc(N2C(=O)c3cc4cccc(Br)c4cc3C2=O)c1	none | tim23-1 confirm inactive
COc1ccccc1N1CCN(C(=O)c2ccc3nc[nH]c3c2)CC1	none
COc1ccc(Br)cc1S(=O)(=O)Nc1ncn[nH]1	none
CN(C)S(=O)(=O)c1ccc(Cl)c(NC(=O)CNC2(C)CCS(=O)(=O)C2)c1 (stereo unspecified)	none
O=C(Nc1ccc2c(c1)OCCO2)c1cc2sccc2n1Cc1ccccc1	none
S=C(NCc1ccccc1)NCc1cccc(Cl)c1	none
COc1cccc(C(=O)O/N=C(\N)c2ccccn2)c1OC	none
O=C(NC1CC1)c1ccc2c(Cl)c3c(nc2c1)CCCC3	none
O=C(Nc1ccc2oc(Cc3ccc(Cl)cc3)nc2c1)c1cccnc1	tim23-1 inh 59 | tim23-1 confirm 54
COc1ccc(C(=O)N2CCc3ccc(NC(=O)c4ccccn4)cc3C2)cc1F	tim23-1 inh 52 (no result: Yeast superoxide) | tim23-1 confirm 40
O=C(c1ccc(-c2ccccc2)cc1)N1CCN(c2ccccc2F)CC1	none
Cc1ccc(C(C)C)c2c1C(c1ccc3c(c1)OCO3)CC(=O)O2 (stereo unspecified)	tim23-1 inh 60 (no result: NLRP3 yeast inh) | tim23-1 confirm 39
CN(Cc1ccccc1)C(=S)NC(=O)c1cccs1	tim23-1 inh 50.9 | tim23-1 confirm inactive
O=C(Nc1ccc(C(=O)N2CCCc3ccccc32)cc1)c1cccs1	tim23-1 inh 52 | tim23-1 confirm 44
C[C@@]12C(=O)Nc3ccc(F)cc3C(=O)N1[C@H]1c3cc(Cl)ccc3OC[C@@H]1[C@@H]2c1ccccc1	tim23-1 inh 54 | tim23-1 confirm 54
CC(C)(C)SCCNC(=O)c1ccc(Cl)c([N+](=O)[O-])c1	tim23-1 inh 53 | tim23-1 confirm inactive
OCCCNc1cc(-c2ccccc2)nc2cc(-c3ccc(F)cc3)nn12	tim23-1 inh 51 | tim23-1 confirm 55
Cc1cc(Br)ccc1NC(=O)CN1C(=O)C2CC=CCC2C1=O (stereo unspecified)	none
Cc1cc(NC2CCCC2)n2nc(C)c(-c3ccccc3)c2n1	tim23-1 inh 50.6 | tim23-1 confirm 42.8
CCCCSCCCNC(=O)c1ccc(CS(=O)(=O)c2ccccc2OC)o1	none
Cc1cccc(OCC(=O)N(Cc2ccco2)c2c(N)n(Cc3ccccc3)c(=O)[nH]c2=O)c1	tim23-1 inh 51 | tim23-1 confirm inactive
CC1CC(C)CN(S(=O)(=O)c2ccc3c(c2)C(C)(C)C(=O)N3C)C1 (stereo unspecified)	none
O=C(COC(=O)c1ccc([N+](=O)[O-])o1)Nc1ccc(F)cc1	none
CCOc1cccc(CNCc2ccc(C(=O)O)cc2)c1	tim23-1 inh 89 | tim23-1 confirm inactive
COC(=O)N/N=C/c1ccc(-c2ccc(Cl)cc2Cl)o1	tim23-1 inh 56 | tim23-1 confirm 50
O=C1OCCN1C(=O)[C@H]1[C@H](c2ccc(F)cc2)C(c2cccc(Cl)c2)=NN1c1ccccc1	none (no result: NLRP3 yeast inh)
CC(C)c1ccc(NC(=O)C2CC3CCC2C3)cc1 (stereo unspecified)	none
Cc1ccc(C(=O)N2C(=O)C(c3ccccc3)Oc3ccccc32)cc1 (stereo unspecified)	tim23-1 inh 68.7 | tim23-1 confirm 52.9
COc1ccc2cc3cc(C(=O)NC4CC4)sc3nc2c1	none
O=C(NCC1CCCO1)c1csc(Nc2cccc3ccccc23)n1 (stereo unspecified)	none
CC1CCCCN1C(=O)Nc1cccc(Cl)c1 (stereo unspecified)	tim23-1 inh 51 | tim23-1 confirm 48
O=C(Nc1ccc(F)c(Cl)c1)C1CC2CCC1C2 (stereo unspecified)	tim23-1 inh 61 | tim23-1 confirm 68
COc1ccc(C(=O)O/N=C(/C)c2cccs2)cc1	none
CCn1c(SCC(=O)Nc2cc(C)on2)nc2c(c1=O)SCC2	none
CCOc1ccc2oc(C(=O)Nc3ccc4c(c3)OCO4)c(C)c2c1	tim23-1 inh 95 | tim23-1 confirm inactive
O=C(COc1ccc(Cl)cc1Cl)NNC(=O)c1cccnc1	none
Cc1ccc2c(c1)C(=O)C(=O)N2Cc1ccc(Cl)cc1	none
COc1ccc(NS(=O)(=O)c2c(C)cc(C)cc2C)cc1	none
COc1ccc(NC(=O)Cn2nc(C(F)(F)F)c3c2CCCC3)c(OC)c1	none
Cc1ccc(S(=O)(=O)NC(CCC(N)=O)C(=O)NCc2ccc3c(c2)OCO3)c(C)c1 (stereo unspecified)	none (no result: Yeast superoxide)
O=C(N/N=C/c1ccccc1OC(=O)c1ccc2c(c1)OCO2)c1cccc(F)c1	none
N/C(=N\OC(=O)COc1ccc2ccccc2c1)c1ccncc1	none
CCC(C)c1ccc(NC(=O)C2CC3CCC2C3)cc1 (stereo unspecified)	tim23-1 inh 52 | tim23-1 confirm 51
S=C(NCCc1cccc(Cl)c1)NCc1ccccc1	tim23-1 inh 56 | tim23-1 confirm inactive
CC(C)c1ccc(S(=O)(=O)N2CCN(C(=O)C3CCCC3)CC2)cc1	none
Cc1cccc(NS(=O)(=O)c2ccc3c(c2)oc(=O)n3C)c1C	tim23-1 inh 95 | tim23-1 confirm inactive
O=C1[C@@H]2CSCN2C(=O)CN1Cc1c(F)cccc1Cl	none
O=C(/C=C/c1ccccc1)c1ccc(NC2=NCCCS2)cc1	none (no result: NLRP3 yeast inh, tim23-1 inh, TIM10 inh, tim10-1 inh)
CN(C#N)c1nc(Cl)nc(Nc2cccc(Cl)c2)n1	tim23-1 inh 69 | tim23-1 confirm inactive
Oc1ccc(/C=C/c2ccc3cccc(O)c3n2)cc1Br	tim23-1 inh 53 | tim23-1 confirm 71
CCc1nnc(NC(=O)c2oc3ccccc3c2COC(C)C)s1	none
COc1cc(C(=O)Nc2ccccc2N2CCCCC2)cc(OC)c1OC	none
Oc1ccc2ccccc2c1C=Nc1ccccc1Br	tim23-1 inh 53 | tim23-1 confirm 51
Cc1csc2c(N3CCN(C(=O)Nc4ccc(Cl)c(Cl)c4)CC3)ncnc12	tim23-1 inh 67 | tim23-1 confirm 50
O=Cc1cccc(OCc2cccc3ccccc23)c1	tim23-1 inh 57 | tim23-1 confirm inactive
CS/C(N)=N/N=C/c1c(O)ccc2ccccc12	tim23-1 inh 58 | tim23-1 confirm 70
CC(=O)Nc1ccc(CC(=O)NCCC(c2ccccc2)c2ccccc2)cc1	none
COc1ccc(-n2c(SCC(=O)N3CCOCC3)nnc2C(C)N2CCCCC2)cc1 (stereo unspecified)	none
O=C(NC(=S)NCc1ccccc1)c1ccccc1Br	none

Screening results: PubChem BioAssay, several laboratories
